High-throughput results deposited in PubChem BioAssay by National Center for Advancing Translational Sciences (NCATS).
Most compounds without a hit are left out; they make up all but 2.5% or so of the library.
Cruzain Triton – blocks cruzain activity in presence of Triton detergent; Potency, µM, hits mostly inhibitors; 200,000 tested, 0.43% active; purified cruzain, Z-FR-AMC fluorescence, 0.01% Triton; also: nearly all actives have a fitted effect of over 40% in size
Target sequence (P25779 123-467 limits assumed): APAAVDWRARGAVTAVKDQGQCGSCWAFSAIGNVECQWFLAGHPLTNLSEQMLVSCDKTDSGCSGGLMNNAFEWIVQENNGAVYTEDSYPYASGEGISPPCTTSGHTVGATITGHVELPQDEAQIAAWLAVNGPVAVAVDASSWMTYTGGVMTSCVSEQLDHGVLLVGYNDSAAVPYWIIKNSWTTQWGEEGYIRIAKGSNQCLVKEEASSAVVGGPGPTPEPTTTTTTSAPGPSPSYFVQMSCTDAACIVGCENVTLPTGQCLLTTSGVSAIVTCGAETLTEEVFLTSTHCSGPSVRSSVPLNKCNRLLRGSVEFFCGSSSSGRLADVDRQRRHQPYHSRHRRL
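Steps: dispense cruzain (1.5 nM final) in acetate buffer pH 5.5 with DTT and 0.01% Triton X-100; pin-transfer compounds; incubate 15 min RT; add Z-FR-AMC (2 uM final); read fluorescence every 30 s, using the 60 s intensity change.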
Cruzain inh noDet – inhibitors of Trypanosoma cruzi cruzain without detergent | P25779 | purified cruzain, Z-FR-AMC fluorescence, no detergent | Potency, µM, most hits filed as inhibitors | 200,000 tested, 2.3% active | AID 1476; also: nearly all actives have a fitted effect of over 40% in size
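Purified cruzain at 1.5 nM, pre-incubated 15 min with compound at room temperature in 100 mM sodium acetate pH 5.5, 5 mM DTT, 0.00005% Triton X-100. Reaction started with 2 uM Z-FR-AMC; AMC fluorescence increase over 60 s gives rate.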
A number is an active result; – = inactive; ? = inconclusive. Calls follow the shape of the dose curve; as a rule, active = well fitted curve in the direction sought with a large enough effect; inconclusive = small, poorly fitted or top-dose-only effect, or another doubt; inactive = no such curve, though single readings can be large; an effect the other way counts as inactive or inconclusive.

SMILES	Cruzain Triton	Cruzain inh noDet
Cc1cc(C(=O)COC(=O)CC2Sc3ccccc3NC2=O)c(C)n1-c1ccc(Br)cc1 (centres undefined)	–	4µM
CCNc1oc(-c2ccc(OC)cc2)nc1S(=O)(=O)c1ccc(Br)cc1	–	–
COc1ccc(Cl)cc1NC(=O)CSc1nc(N2CCCCC2)nc(N2CCCCC2)n1	–	16µM
COC(=O)[C@@H](NC(=O)NC(C)CCc1ccccc1)C(C)C (some centres undefined)	–	–
O=c1oc(-c2ccco2)nc2c1cnn2-c1ccccc1	–	–
Cc1ccc(-c2c(CN3CCN(c4cc(Cl)ccc4C)CC3)csc2C)cc1	–	–
COc1ccc(Cn2c(=O)c3oc4ccccc4c3n(Cc3ccccc3)c2=O)cc1	–	–
COc1ccc2c(c1)Cc1sc(NC(=O)c3cccc(Br)c3)nc1-2	–	?
CCCN(C(=O)c1noc2c1COc1ccc(C)cc1-2)c1ccc(Cl)c(Cl)c1	–	–
COc1ccc(C(=O)Nc2ccc(NC(=O)c3cccs3)cc2)cc1[N+](=O)[O-]	–	–
COc1cccc(-c2cc3nc(-c4ccccc4)cc(N4CCC5(CC4)OCCO5)n3n2)c1	28µM	–
O=C(CSc1nnc(SCc2cccc3ccccc23)s1)c1ccc2c(c1)OCO2	–	25µM
COc1ccc([N+](=O)[O-])cc1C1NN=C(c2ccccc2O)S1 (centres undefined)	–	20µM
Cc1ccccc1OCC(=O)NCCc1nc2ccccc2[nH]1	5µM	3.2µM
O=C(CC1Sc2ccccc2NC1=O)OCC(=O)N1CCc2ccccc21 (centres undefined)	–	?
CCCCCNC(=O)C(C#N)c1nc2ccccc2nc1N1CCCC1 (centres undefined)	–	13µM
COc1cc(NS(=O)(=O)c2ccc(NC(=S)NC(=O)c3cccs3)cc2)nc(OC)n1	–	–
CCN(C(=O)c1cc(S(=O)(=O)N2CCc3ccccc32)cn1C)c1cccc(C)c1	–	–
Cc1cc(F)ccc1NC(=O)C1CCC(CNS(=O)(=O)c2ccc3c(c2)CCCC(=O)N3)CC1 (centres undefined)	–	–
CC1CCCN(CCC(=O)c2ccc(Br)cc2)C1 (centres undefined)	?	5.01µM
Cc1ccccc1OCc1nc(-c2ccc(-n3cccc3)cc2)no1	–	?
CC(=O)c1ccc(NC(=O)CC(c2cccs2)N2Cc3ccccc3C2=O)cc1 (centres undefined)	–	–
COc1ccc(-c2csc(NC(=O)c3nc(-c4ccccc4)oc3C)n2)cc1	–	7.9µM
COCCN1Cc2c(sc(C)c2C)N(C(=O)c2ccccc2)C1	–	–
CC(=O)C(N=Nc1ccccc1)(Sc1nnc(-c2ccccc2)n1-c1ccccc1)C(C)=O	–	–
SMILES	Cruzain Triton	Cruzain inh noDet
O=C(/C=C/c1ccco1)NC(=S)Nc1cccc([N+](=O)[O-])c1	–	32µM
COC(=O)c1ccc(C(=O)Nc2cc(Cl)ccc2Cl)cc1NC(=O)c1ccc(N(C)C)cc1	–	3.2µM
COc1ccc(NC(=O)c2cnc[nH]2)cc1	–	–
Clc1ccccc1-c1nc(Nc2ccncc2)c2ccccc2n1	–	–
O=[N+]([O-])c1ccc(/C=N\N2CCN(c3ccc(Cl)cc3)CC2)cc1	–	16µM
CC(C)c1cc(-c2nc(-c3ccc(Cl)cc3)no2)n[nH]1	–	–
COc1ccc(Br)cc1CNC(=O)C1CCN(c2nnc(-n3cccc3CNc3ccc(C)cc3)s2)CC1	–	31.6µM
CCCCNc1oc(-c2ccc(OC)cc2)nc1S(=O)(=O)c1ccccc1	28µM	?
O=[N+]([O-])c1cccc(/C=N\N2CCN(c3ccc(Cl)cc3)CC2)c1	–	25µM
O=C(Nc1ncc(S(=O)(=O)c2ccc([N+](=O)[O-])cc2)s1)c1cccc2ccccc12	–	13µM
CC1(c2ccc(Cl)cc2)CC(C)(C)N(C(=O)c2ccccc2)c2ccccc21 (centres undefined)	–	?
O=c1c2ccccc2nnn1CSc1nnc(-c2cccs2)n1Cc1ccccc1	–	–
Cc1cccc(Cc2c(C)nc3nc(SCc4ccccc4C)nn3c2C)c1	–	–
CC(CNC(=O)c1cnn(-c2ccc(F)cc2)c1-n1cccc1)c1ccccc1 (centres undefined)	–	–
Cc1ccc(NC(=O)c2cnc(SCC(=O)N3CCOCC3)n(C)c2=O)cc1C	–	–
CCc1ccc(-c2nc(NC(=O)c3ccc(OCC(=O)Nc4ccc(F)cc4)c(OC)c3)sc2C)cc1	–	4µM
CC1CN=C(Nc2cccc3ccccc23)S1 (centres undefined)	–	–
Cc1ccc(CN(Cc2ccco2)C(=O)COc2ccccc2C)cc1	–	–
O=C(NNc1nc(-c2ccccc2)c2cc(Br)ccc2n1)c1ccc(S(=O)(=O)N2CCOCC2)cc1	–	–
CCC(=O)Nc1ccc(C(=O)NNC(=O)C(c2ccccc2)c2ccccc2)cc1	–	?
COC(=O)c1ccc(CSc2c(C(C)C)cnc3c2c(=O)n(C)c(=O)n3C)cc1	–	–
CC(NC(=O)/C(C#N)=C1\N=C(NC(=O)c2cccs2)c2ccccc21)c1ccccc1 (centres undefined)	–	16µM
C#CCSc1nc2sc3c(c2c(=O)n1-c1cccc(OC)c1)CCN(C(C)=O)C3	–	?
